In all, about 310,000 compounds went through this assay and about 14,000 (4.5%) showed an effect of 50% or more. The effect is printed as a negative number. What follows is part of a selection rich in strong results, with near analogues and random picks from the rest.
What follows are compounds tested against human ether-à-go-go-related gene (hERG) potassium channel (human, UniProt Q12809) (assay: primary screen, population patch clamp on CHO cells stably expressing hERG; higher = less effect of the substance).
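Note: peak tail current of the secondary pulse compared with the same well before compound.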

Sequence of human ether-à-go-go-related gene (hERG) potassium channel (Q12809 whole entry, looked up): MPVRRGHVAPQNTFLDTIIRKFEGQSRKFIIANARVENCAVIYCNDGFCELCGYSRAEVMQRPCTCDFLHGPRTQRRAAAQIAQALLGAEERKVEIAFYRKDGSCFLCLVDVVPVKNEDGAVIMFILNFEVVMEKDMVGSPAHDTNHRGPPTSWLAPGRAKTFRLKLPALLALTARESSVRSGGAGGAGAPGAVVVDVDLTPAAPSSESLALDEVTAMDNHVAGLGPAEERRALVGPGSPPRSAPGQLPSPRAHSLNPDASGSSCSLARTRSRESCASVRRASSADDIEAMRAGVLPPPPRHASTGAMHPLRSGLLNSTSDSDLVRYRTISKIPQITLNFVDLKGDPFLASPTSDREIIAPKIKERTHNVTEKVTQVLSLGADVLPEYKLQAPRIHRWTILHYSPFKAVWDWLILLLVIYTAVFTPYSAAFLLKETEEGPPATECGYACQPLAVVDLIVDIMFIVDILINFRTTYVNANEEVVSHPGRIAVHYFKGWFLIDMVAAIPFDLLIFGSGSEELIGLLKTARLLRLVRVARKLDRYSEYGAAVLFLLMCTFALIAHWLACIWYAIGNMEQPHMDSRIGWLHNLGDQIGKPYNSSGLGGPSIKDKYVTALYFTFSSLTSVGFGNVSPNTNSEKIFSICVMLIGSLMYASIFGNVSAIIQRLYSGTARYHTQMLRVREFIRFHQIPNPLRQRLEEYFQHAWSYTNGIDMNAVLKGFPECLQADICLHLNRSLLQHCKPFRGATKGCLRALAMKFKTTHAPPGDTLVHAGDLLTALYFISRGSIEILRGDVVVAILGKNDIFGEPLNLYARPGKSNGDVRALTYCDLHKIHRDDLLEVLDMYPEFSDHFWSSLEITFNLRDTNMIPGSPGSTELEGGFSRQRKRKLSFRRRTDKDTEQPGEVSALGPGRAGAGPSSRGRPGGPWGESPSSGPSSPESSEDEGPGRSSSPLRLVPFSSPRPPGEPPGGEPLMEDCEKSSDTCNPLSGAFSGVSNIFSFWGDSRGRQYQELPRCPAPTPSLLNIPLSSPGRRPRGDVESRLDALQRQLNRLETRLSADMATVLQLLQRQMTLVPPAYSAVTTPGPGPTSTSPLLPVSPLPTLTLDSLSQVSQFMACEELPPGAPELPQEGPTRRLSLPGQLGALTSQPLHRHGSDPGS

| Structure (SMILES) | hERG current change (%, negative = inhibition) at 10uM [%] |
| --- | --- |
| C=CCn1c(O)c(C=Nc2ccc(N(CC)CC)cc2)c(=O)[nH]c1=O | -7.13 |
| CCc1nnc(NC(=O)CCC(=O)NC2CCCCCC2)s1 | 3.71 |
| CN(CC(=O)Nc1ccccc1Br)C(=O)c1ccccc1-c1nc2ccccc2s1 | -26.3 |
| CCN(CC(=O)NCc1ccc(Cl)cc1)C(=O)/C=C/c1cc(OC)c(OC)c(OC)c1 | 3.83 |
| CNc1oc(-c2cccs2)nc1S(=O)(=O)c1ccccc1 | -18.7 |
| CCCCN1C(=O)/C(=C/c2ccc(N(C)C)cc2)C(=O)N(Cc2ccco2)C1=O | 7.86 |
| CCN(CC)C(=O)Cn1cc(S(=O)(=O)CC(=O)Nc2ccc(C(N)=O)cc2)c2ccccc21 | 18.2 |
| CCC(=O)Nc1cccc(NC(=S)NC(=O)c2cccs2)c1 | 3.59 |
| Cc1cc(Cl)c(S(=O)(=O)Nc2ccccn2)cc1OCC(N)=O | -71.8 |
| CCCCOc1ccc(C(O)(CCC)CCN2CCOCC2)cc1 (stereo not shown) | -51.2 |
| CCOc1ccc(Nc2ncnc3c2cnn3C)cc1 | -16.6 |
| CC(=O)c1ccc(N2CCN(CC(O)c3ccccc3)CC2)cc1 (stereo not shown) | -11.6 |
| CCC(=O)Nc1cccc(NC(=O)CSc2nc3c(c(=O)n(C)c(=O)n3C)n2C)c1 | 18 |
| CCn1c(=O)c2c(nc3n2CC(C)CN3CCc2ccccc2)n(C)c1=O (stereo not shown) | -72.6 |
| CCN(CC)S(=O)(=O)c1ccc(OC)c(NC(=O)CCS(=O)(=O)Cc2ccccc2)c1 | -28 |
| O=c1c(Cl)c(Nc2cccc(Cl)c2)cnn1-c1nc2ccccc2s1 | -2.51 |
| NC(=O)C1CCN(C(=O)c2cc3c(s2)CCCCC3)CC1 | -6.51 |
| Brc1ccc(OCc2ccccc2)c(CNCC2CCCO2)c1.Cl (stereo not shown) | -50 |
| Cc1ccc(N2C(=O)[C@@H]3Cc4ccccc4CN3C2=O)cc1 | -3.34 |
| CCC(C)COC(=O)C(C#N)c1nc2ccccc2nc1N1CCCCC1 (stereo not shown) | -1.25 |
| COc1cc(/C=C(\C#N)C(=O)NCc2cccs2)ccc1O | -0.725 |
| Cn1cc(CN2CCCC(C(=O)Nc3cccc(-n4cccn4)c3)C2)cn1 (stereo not shown) | -5.79 |
| COc1cc(C(NC=O)C(=O)Nc2c(C)cccc2C)ccc1O (stereo not shown) | 15.1 |
| COC(=O)N/N=C/c1cn(CCOc2ccc(OC)cc2)c2ccccc12 | 16.8 |

| Structure (SMILES) | hERG current change (%, negative = inhibition) at 10uM [%] |
| --- | --- |
| CC(=Nc1ccc2c(c1)CCC2)c1c(O)n(C)c(=O)n(C)c1=O | -3.93 |
| Cc1cccc(NC(=O)[C@@H](CC(C)C)NC(=O)[C@@H]2Cc3ccccc3CN2)c1 | -40.7 |
| O=C(CN(Cc1ccc(Br)cc1)S(=O)(=O)c1ccccc1)NCc1ccccn1 | -42 |
| Cc1ccc(Cn2c(C3CCCN3c3nc(C)cs3)nc3cc(C(F)(F)F)ccc32)cc1 (stereo not shown) | 0.159 |
| CN(CC1CCCN(CCc2ccc(Cl)cc2)C1)C(=O)CC(F)(F)F (stereo not shown) | -60.5 |
| COCCOc1cc(NC(=O)c2cccc(OC)c2)c(Cl)cc1Cl | 6.22 |
| Nc1nc(SCCO)[nH]c(=O)c1NC(=O)c1ccc(Br)o1 | 23.8 |
| N/C(Cc1ccc([N+](=O)[O-])cc1)=N\OC(=O)Cc1ccccc1 | -50.7 |
| C[C@H](CCC(=O)O)[C@H]1CC[C@H]2[C@@H]3CC[C@@H]4C[C@H](O)CC[C@]4(C)[C@H]3C[C@H](O)[C@]12C | 11.8 |
| COC(CNC(=O)C1CCC(CNS(=O)(=O)c2c(C)cc(C)cc2C)CC1)OC (stereo not shown) | -26 |
| COc1ccc(-c2nn(C)c3sc(C(=O)NCCN(C)C)cc23)cc1OC | 15.4 |
| c1coc(CNc2nc3ccccc3s2)c1 | 11.1 |
| CCCCn1c(CN2CCN(c3ccc(F)cc3)CC2)nc2c1c(=O)n(C)c(=O)n2C | -25 |
| COc1ccccc1/C(O)=C(\C#N)c1nc2ccccc2[nH]1 | 15 |
| COc1ccc(Nc2nc(N)nc(CSC(=S)N3CCCCC3)n2)cc1 | 0.179 |
| CC(=O)c1c(C(C)=O)c(C)n(Cc2ccc3c(c2)OCO3)c1C | -9.41 |
| CN1CC(=O)N(CC(=O)Nc2ccc(SC(F)F)cc2)C1=O | -23.5 |
| CCOc1ccc(C(=S)N2CCOCC2)cc1 | -13.2 |
| CC(=O)N1CCN(C(=O)c2cc(-c3ccc(Cl)s3)nc3ccccc23)CC1 | -51.8 |
| Clc1ccccc1N1CCN(Cc2c[nH]c3ccccc23)CC1 | -35.6 |
| CC1CC(C)CN(C(=O)Cn2cc(C=O)c3ccccc32)C1 (stereo not shown) | -4.11 |
| CO/N=C/C=C1/N(C)c2ccccc2C1(C)C | 19.8 |
| COc1ccc(N(CC(=O)Nc2ccc(F)c(F)c2)S(=O)(=O)c2c(C)[nH]c(=O)[nH]c2=O)cc1 | 19.9 |
| O=C(CSc1nnc(-c2ccccc2Br)o1)Nc1nncs1 | -57.9 |

| Structure (SMILES) | hERG current change (%, negative = inhibition) at 10uM [%] |
| --- | --- |
| O=c1c(C=NCc2cccnc2)c(C(F)(F)F)[nH]n1-c1nc2ccccc2s1 | 9.04 |
| O=C(O)CCNC(=O)OCC1c2ccccc2-c2ccccc21 | -6.49 |
| O=C(c1ccc(NS(=O)(=O)c2cccc([N+](=O)[O-])c2)cc1)N1CCCCCC1 | -23.1 |
| Cn1c(CN2CCCC2)nc2cc(NC(=O)C3CCCCC3)ccc21 | -4.77 |
| COc1ccccc1NC(=O)Nc1nc(CC(=O)Nc2cccc(F)c2)cs1 | -3.26 |
| CC1CC2=C(C(=O)O1)C(c1ccc(Cl)cc1)Nc1ccccc1N2 (stereo not shown) | -6.21 |
| O=C(CSc1nc(-c2ccc(F)cc2)cc(C(F)(F)F)n1)NCc1ccco1 | 10.2 |
| COc1ccc(Cn2c(C)nc3c(c(=O)c4ccccc4n3C)c2=O)cc1 | -44.5 |
| Br.C=CCN1C2=NCCCN2c2ccccc21 | -13.9 |
| Cc1ccc(NC(=O)C2CCN(C(=O)[C@@H]3Cc4ccccc4CN3)CC2)cc1 | -67.3 |
| Cc1cccc2sc(N(CCCN(C)C)C(=O)c3ccc(C(=O)c4ccccc4)cc3)nc12 | -53.2 |
| Cn1c(=NC(=O)C2=NNC(=O)CC2)sc2ccccc21 | 15.2 |
| NC(=O)CSC1=Nc2ccccc2C2=NC(c3ccccc3)C(=O)N12 (stereo not shown) | 1.61 |
| CCc1cc(=O)oc2cc(C)cc(OCC(=O)NC(Cc3ccc(Cl)cc3)C(=O)O)c12 (stereo not shown) | -9.21 |
| O=C(CCN1CCN(c2ccccc2)CC1)c1ccc(Br)cc1 | -55.1 |
| CC(NC(=O)CN1CCN(S(=O)(=O)c2ccc(Br)cc2)CC1)c1ccccc1 (stereo not shown) | -36.9 |
| COc1cc(/C=N/NC(=O)NC23CC4CC(CC(C4)C2)C3)ccc1OCC(N)=O | -57 |
| COc1ccc(CNCCC(c2ccc(OC)cc2)c2ccccc2OC)cc1 (stereo not shown) | -74.2 |
| COc1ccc(N2CC(C(=O)Nc3ccc([N+](=O)[O-])cc3Br)CC2=O)cc1 (stereo not shown) | -69 |
| COc1ccc(CCNC(=O)C2CCN(S(=O)(=O)c3ccc4nc5c(c(C(=O)O)c4c3)CCCC5)CC2)cc1OC | 1.65 |
| CN(C)C(CNC(=O)CCc1nc2cc(Cl)ccc2n(Cc2ccccc2)c1=O)c1ccccc1 (stereo not shown) | -81.1 |
| Cc1cccc(C)c1NC(=O)C1c2cccc[n+]2CC(=O)N1Cc1cccs1.[I-] (stereo not shown) | 4.89 |
| Cc1cc(C)nc(-n2nc(C)cc2NC(=O)CNC2CCCCC2)n1 | -52.4 |
| Cc1ccc2nc(N(CCCN(C)C)C(=O)c3ccc(S(=O)(=O)N4CCCCCC4)cc3)sc2c1.Cl | -58 |

| Structure (SMILES) | hERG current change (%, negative = inhibition) at 10uM [%] |
| --- | --- |
| O=C(c1ccc2c3c(cccc13)C(=O)N(O)C2=O)N1CCCCC1 | 12.4 |
| CC(C)(C)c1ccc(OCCN2CCCC2)cc1 | -20.6 |
| COC(=O)c1ccc(CNC(=O)COC(=O)C2CC3C=CC2C3)cc1 (stereo not shown) | 11.2 |
| O=C(Cn1nc(C(F)F)cc1C(F)F)N/N=C/c1ccc2c(c1)OCO2 | 24.7 |
| O=S(=O)(NCCc1csc(-c2ccccc2)n1)c1cccnc1 | 8.48 |
| CCN(CC)CCCN=Cc1c(-c2ccccc2)[nH]n(-c2nc3ccccc3s2)c1=O | -78.2 |
| COc1cc(OC)cc(C(=O)Nc2ccc(CN3CCCCC3)cc2)c1 | -14.7 |
| CCCN1C(=O)/C(=C/C=C2\N(CC)c3ccccc3C2(C)C)SC1=S | 8.96 |
| Cc1ccccc1-c1nnn(CC(=O)N2CCN(C(=O)c3ccco3)CC2)n1 | -40.1 |
| CCOc1ccc(CCNC(=O)CSc2cc(=O)n(C)c3cc(Cl)ccc23)cc1OCC | -3.7 |
| COc1ccc(OC)c(NS(=O)(=O)c2cc(OC)ccc2OC)c1 | -2.14 |
| O=C(c1cccc(F)c1)N1CCC(c2nc3ccccc3s2)CC1 | -49.9 |
| O=C(O)CSCC(=O)N1CCCN(c2nc3ccc(Cl)cc3s2)CC1 | 5.89 |
| CN1CCN(c2cc(N3CCc4ccccc4C3)c(F)cc2[N+](=O)[O-])CC1 | -44.2 |
| Cn1cnnc1SCCNS(=O)(=O)c1ccccc1 | 10.8 |
| CCn1cc(C(=O)O)c(=O)c2cc(F)c(N3CCN(S(=O)(=O)c4ccc(NC(=O)OC)cc4)CC3)cc21 | 21.8 |
| CNc1ccc(Br)cc1C(O)c1ccccc1 (stereo not shown) | -3.18 |
| CCCn1c(CN2CCN(C)CC2)nc2ccccc21 | -9.68 |
| CN(C)S(=O)(=O)c1ccc(NC(=O)CN2C(=O)NC3(CCCC3)C2=O)cc1 | 8.41 |
| O=C(Cc1ccc([N+](=O)[O-])cc1)N/N=C/c1ccco1 | -15.3 |
| CC(Cc1ccccc1Sc1ccccc1O)N(C)C.Cl (stereo not shown) | -18.9 |
| CC(C)Cn1c(N)c(C(=O)COC(=O)c2ccc3ccccc3n2)c(=O)n(C)c1=O | -59.9 |

Source: PMC4336329 (PLoS ONE, 2015)
